{"source": "PubChem BioAssay (Tox21)", "note": "Active and inactive are the calls of the source. Calls follow the shape of the dose curve; as a rule, active = well fitted curve in the direction sought with a large enough effect in the repeat runs; inconclusive = weak or mixed curves; inactive = flat fitted curve, though single readings scatter. % is scaled to controls: 0 for no effect and ±100 for the full control effect."}
{"test": "qHTS assay to test for compound auto fluorescence at 535 nm (green) in HEK293 cell free culture (AID 720682)", "details": "cell-free medium, green autofluorescence 485/535 nm, hits give high values; series mostly up to 91.3 µM; activity change: at the top concentration", "summary_of_the_method": "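Green-channel intensity (Ex/Em 485/535 nm) was recorded from compound-treated wells containing only DMEM with 10% FBS. Fluorescein provided the equivalency standard.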"}
{"smiles": "NC(=O)Cc1cccc(C(=O)c2ccccc2)c1N", "activity change": "-0.0145% [at 46 µM] (inactive)"}
{"smiles": "Nc1cccc(S(=O)(=O)O)c1", "activity change": "0.073% (inactive)"}
{"smiles": "COC(=O)c1ccc(OC)cc1", "activity change": "0.0066% (inactive)"}
{"smiles": "C=Cc1ccccc1", "outcome": "inactive"}
{"smiles": "Cc1cc(S(=O)(=O)O)c(N)cc1Cl", "activity change": "-0.0263% (inactive)"}
{"smiles": "O=C(O)c1cccc(Cl)c1Cl", "activity change": "-0.0818% (inactive)"}
{"test": "qHTS assay to test for compound auto fluorescence at 590 nm (red) in HEK293 cell free culture (AID 720683)", "details": "cell-free medium autofluorescence, Ex540/Em590 red; series mostly up to 91.3 µM; fluorescence, % of fluorescent control: at the top concentration", "summary_of_the_method": "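Tox21 10K library compounds were pinned into cell-free DMEM with 10% FBS and fluorescence was read at excitation 540 nm. Activity is expressed as Rose Bengal sodium equivalency.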"}
{"smiles": "NCCCN1CCN(CCCN)CC1", "fluorescence, % of fluorescent control": "-0.0483% (inactive)"}
{"smiles": "CCCOCCC", "fluorescence, % of fluorescent control": "-0.0508% (inactive)"}
{"smiles": "CCCCNC(=S)NCCCC", "fluorescence, % of fluorescent control": "-0.109% (inactive)"}
{"smiles": "OCCN(CCO)CCN(CCO)CCO", "fluorescence, % of fluorescent control": "0.0849% (inactive)"}
{"smiles": "CC(C)C1=CC2=CC[C@@H]3[C@](C)(CCC[C@@]3(C)C(=O)O)[C@H]2CC1", "outcome": "inactive"}
{"smiles": "NC/C=C/C(=O)O", "fluorescence, % of fluorescent control": "-0.733% [at 46 µM] (inactive)"}
{"smiles": "COc1ccccc1N1CCN(CCCNc2cc(=O)n(C)c(=O)n2C)CC1", "outcome": "inactive"}
{"smiles": "CCN1CC(CCN2CCOCC2)C(c2ccccc2)(c2ccccc2)C1=O", "note": "(stereo unspecified)", "fluorescence, % of fluorescent control": "0.429% [at 46 µM] (inactive)"}
{"smiles": "C[C@@H]1CN(c2c(F)c(N)c3c(=O)c(C(=O)O)cn(C4CC4)c3c2F)C[C@H](C)N1", "fluorescence, % of fluorescent control": "-0.185% [at 46 µM] (inactive)"}
{"smiles": "CCOC(=O)c1ccccc1O", "outcome": "inactive"}
{"smiles": "CC(=O)N[C@@H](CC(C)C)C(=O)O", "fluorescence, % of fluorescent control": "-0.0027% [at 46 µM] (inactive)"}
{"smiles": "CC(C)CC(=O)OCc1ccccc1", "fluorescence, % of fluorescent control": "0.0965% (inactive)"}
{"smiles": "CC/C=C\\CCOC(=O)CCCCC", "fluorescence, % of fluorescent control": "-0.203% (inactive)"}
{"smiles": "Cc1ccc(C=O)s1", "fluorescence, % of fluorescent control": "0.233% (inactive)"}
{"smiles": "FC(F)(F)C(Cl)(Cl)Cl", "fluorescence, % of fluorescent control": "-0.35% (inactive)"}
{"smiles": "CN(C)Cc1ccccc1", "outcome": "inactive"}
{"smiles": "CC(C)c1ccccc1", "fluorescence, % of fluorescent control": "0.0165% [at 95.7 µM] (inactive)"}
{"smiles": "O=Cc1ccc(F)c(Br)c1", "fluorescence, % of fluorescent control": "-0.126% (inactive)"}
{"smiles": "CCOC(=O)C(Br)c1ccccc1", "note": "(stereo unspecified)", "fluorescence, % of fluorescent control": "-0.275% (inactive)"}
{"smiles": "CCCC1CCC(=O)O1", "note": "(stereo unspecified)", "fluorescence, % of fluorescent control": "0.0587% (inactive)"}
{"smiles": "CN1CCN(c2c(F)cc3c(=O)c(C(=O)O)cn4c3c2SCC4)CC1", "fluorescence, % of fluorescent control": "0.101% [at 46 µM] (inactive)"}
{"smiles": "O=c1[nH]cnc2c1ncn2[C@@H]1O[C@H](CO)[C@@H](O)[C@H]1O", "fluorescence, % of fluorescent control": "-0.0794% [at 46 µM] (inactive)"}
{"smiles": "CCOC(=O)[C@H](CCc1ccccc1)N[C@@H](C)C(=O)N1Cc2cc(OC)c(OC)cc2C[C@H]1C(=O)O", "fluorescence, % of fluorescent control": "-0.664% [at 46 µM] (inactive)"}
{"smiles": "CC(C)C(=O)OC/C=C/c1ccccc1", "fluorescence, % of fluorescent control": "-0.0449% (inactive)"}
{"smiles": "COc1nc(C)nc(NC(=O)NS(=O)(=O)c2ccccc2OCCCl)n1", "fluorescence, % of fluorescent control": "0.407% (inactive)"}
{"smiles": "FC(F)(F)c1ccccc1", "fluorescence, % of fluorescent control": "-0.489% (inactive)"}
{"smiles": "Cc1c(C(=O)NCCO)[n+](=O)c2ccccc2n1[O-]", "fluorescence, % of fluorescent control": "0.326% [at 46 µM] (inactive)"}
{"smiles": "CCCCc1ccc2nc(NC(=O)OC)[nH]c2c1", "fluorescence, % of fluorescent control": "0.113% [at 18.6 µM] (inactive)"}
{"smiles": "NC(=O)Cc1cccc(C(=O)c2ccccc2)c1N", "fluorescence, % of fluorescent control": "0.0553% [at 46 µM] (inactive)"}
{"smiles": "Nc1cccc(S(=O)(=O)O)c1", "fluorescence, % of fluorescent control": "-0.12% (inactive)"}
{"smiles": "COC(=O)c1ccc(OC)cc1", "fluorescence, % of fluorescent control": "-0.0648% (inactive)"}
{"smiles": "COc1cc(C)ccc1C(C)C", "fluorescence, % of fluorescent control": "-0.0323% (inactive)"}
{"smiles": "C=Cc1ccccc1", "outcome": "inactive"}
{"smiles": "Cc1cc(S(=O)(=O)O)c(N)cc1Cl", "fluorescence, % of fluorescent control": "0.0251% (inactive)"}
{"smiles": "O=C(O)c1cccc(Cl)c1Cl", "fluorescence, % of fluorescent control": "0.0142% (inactive)"}
